# Measured values: PubChem BioAssay
# Records with an inconclusive call do not appear. Calls of active or inactive are those of the source.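 The calls were made as follows, unless noted: active = normalized viability below 100% at a tested concentration; inactive = the rest.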
# Assays:
# [1] = growth inhibition of DIPG glioma cells, dose response, cell-based, SU-DIPG-XVII, MIPE5.0, CellTiter-Glo, qHTS (AID 1347060; cut-off not given, nearly all actives have AC50 up to about 26 µM;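 as to AC50: cells exposed to compound for 48 hours before viability readout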); conditions: SU-DIPG-XVII viability, CellTiter-Glo ATP luminescence
# [2] = growth inhibition of DIPG glioma cells, dose response, cell-based, JHH-DIPG-1, MIPE4.0, CellTiter-Glo, qHTS (AID 1347062; cut-off not given, nearly all actives have AC50 up to about 27 µM;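 as to AC50: cells exposed to compound for two days before readout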); conditions: JHH-DIPG-1 viability, CellTiter-Glo ATP luminescence
# [3] = growth inhibition of DIPG glioma cells, dose response, cell-based, SU-DIPG-IV, MIPE4.0, CellTiter-Glo, qHTS (AID 1347063; cut-off not given, nearly all actives have AC50 up to about 30 µM;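 also: compound exposure lasted 48 hours before the viability readout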); conditions: SU-DIPG-IV viability, CellTiter-Glo ATP luminescence
# [4] = growth inhibition of DIPG glioma cells, dose response, cell-based, SU-DIPG-XIII, MIPE5.0, CellTiter-Glo, qHTS (AID 1347064; cut-off not given, nearly all actives have AC50 up to about 23 µM;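 also: cells exposed to compound for 48 hours before the viability read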); conditions: SU-DIPG-XIII viability, CellTiter-Glo ATP luminescence
# [5] = viability loss in pontine glioma line – cell-based, SU-DIPG-XXV, MIPE5.0, CellTiter-Glo, qHTS, dose response (AID 1347065; cut-off not given, nearly all actives have AC50 up to about 26 µM;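 also: cells exposed to compound for 48 hours before ATP readout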); conditions: CellTiter-Glo ATP luminescence
# [6] = SU-DIPG-VI glioma cell viability, MIPE4.0 library, CellTiter-Glo luminescence, qHTS (AID 1347066; cut-off not given, nearly all actives have AC50 up to about 30 µM;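 also: cells exposed to compound for 48 hours before readout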); conditions: CellTiter-Glo ATP luminescence
# [7] = SU-DIPG-XXV glioma cell viability, MIPE5.0 library, qHTS (AID 1347068; cut-off not given, nearly all actives have IC50 up to about 30 µM;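 as to IC50: cells exposed to compound for 48 hours before viability readout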)
# [8] = JHH-DIPG-1 glioma cell viability, MIPE5.0 library, CellTiter-Glo luminescence, qHTS (AID 1347067; cut-off not given, nearly all actives have AC50 up to about 26 µM;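 also: cells exposed to compound for 48 hours before readout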); conditions: JHH-DIPG-1 glioma viability, CellTiter-Glo ATP luminescence
# [9] = sensitizers of A549 cells to miR-34 induction, primary screen, imaging, A549 dox-inducible miR-34, nuclei and caspase counts (AID 1347080;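 active = compounds whose cell count with miR-34 switched on is under 0.7 times the count with it off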); conditions: A549 miR-34 inducible, Hoechst nuclei count, 48 h
# [10] = modifiers of HSF1 nuclear foci, imaging, Selleck Cancer Library (AID 1347162; in the data active = plate-normalised HSF1 focus index below about 0.46); conditions: human cells, at 10 µM; SSMD: measured here: HSF1 foci SSMD mean; cell count: measured here: cell number; plate-normalised HSF1 focus index: stronger effect = lower value
# [11] = survival rescue of mitochondrial mutant cells in low glucose, primary screen, MELAS cybrids, Rieske KO mouse fibroblasts, CellTiter-Glo (AID 1508586;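 active = mean z-score across replicates of 1.96 or higher in either the MELAS or the Rieske mutant cell line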;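 also: z relative to plate mean and SD of compound and empty wells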)
# [12] = ovarian cancer cell viability with rucaparib, profiling panel, oncology-focused library, rucaparib conditional (AID 1508598); conditions: patient-derived ovarian cancer cells, CellTiter-Glo viability, 144 h, stronger effect = lower value
# [13] = LFS_MB_P medulloblastoma growth inhibition, cell-based, chromothripsis tumors, cisplatin or BGB combos (AID 1671449; in the data active = inhibition above about 80%;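 also: cells exposed for 96 hours; 0% = vehicle DMSO and 100% = killing by high DMSO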); conditions: LFS_MB_P medulloblastoma cells
# [14] = HDN33 neuroblastoma growth inhibition, cell-based, chromothripsis tumors, cisplatin or BGB combos (AID 1671450; in the data active = inhibition above about 80%;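 also: cells exposed to compound for four days; 0% = vehicle DMSO and 100% = cell killing by high DMSO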); conditions: HDN33 neuroblastoma cells, stronger effect = higher value
# [15] = ICB984 medulloblastoma cell growth inhibition, synergistic combos for chromothripsis tumors, cisplatin or BGB combos (AID 1671451; call rule not given here;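 also: cells exposed for 96 hours before readout; 0% = vehicle DMSO and 100% = killing by high DMSO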); conditions: ICB984 medulloblastoma cells, drug combinations, stronger effect = higher value
# [16] = HTB85 osteosarcoma cell growth inhibition, synergistic combos for chromothripsis tumors, BGB or cisplatin IC20 combos (AID 1671453; in the data active = inhibition above about 80%;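 also: cells exposed for 96 hours before readout; 0% = vehicle DMSO and 100% = high DMSO killing control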); conditions: HTB85 osteosarcoma cells, drug combinations, stronger effect = higher value
# [17] = MDA-MB-436 breast carcinoma cell growth inhibition, synergistic combos for chromothripsis tumors, BGB or cisplatin combos (AID 1671458; call rule not given here;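 also: cells exposed for 96 hours; 0% = vehicle DMSO and 100% = killing by high DMSO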); conditions: MDA-MB-436 breast carcinoma growth inhibition, drug combinations, stronger effect = higher value
# [18] = growth inhibition of BT084 medulloblastoma cells, cell-based, ICGC_MB145, cisplatin and BGB IC40 combos (AID 1671461; in the data active = inhibition above about 80%;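 also: cells exposed to drugs for 96 hours; 0% = vehicle DMSO and 100% = high DMSO full killing control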); conditions: drug combinations, stronger effect = higher value
# [19] = growth inhibition of RCMB18 medulloblastoma cells, cell-based, cisplatin and BGB IC40 combos (AID 1671462; in the data active = inhibition above about 80%;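 also: cells exposed to compound for four days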); conditions: stronger effect = higher value
# [20] = stronger effect = lower value, cell number ratio, induced over uninduced
# [21] = measured here: relative caspase fold change +Dox/-Dox
# [22] = measured here: total cells with miR-34 induction, stronger effect = lower value
# [23] = measured here: total cells without miR-34 induction
# [24] = MELAS cybrid survival, CellTiter-Glo 48 h, stronger effect = higher value
# [25] = Rieske KO mouse fibroblast survival, CellTiter-Glo 72 h
smiles,measurement,setting,value
Oc1ccc(-c2ccc(-c3cc(Nc4cccc(CNC5CC5)c4)n[nH]3)cc2)c(O)c1,AC50,[1],6.61 µM (active)
same,AC50,[2],1.66 µM (active)
same,AC50,[3],4.69 µM (active)
same,AC50,[4],13.2 µM (active)
same,AC50,[5],7.42 µM (active)
same,AC50,[6],16.6 µM (active)
same,IC50,[7],26.3 µM (active)
COc1ccc(-c2oc3c(CC=C(C)C)c(O)cc(O)c3c(=O)c2O)cc1,AC50,[1],20.9 µM (active)
same,outcome,[2],inactive
same,outcome,[3],inactive
same,AC50,[4],16.6 µM (active)
same,AC50,[5],18.6 µM (active)
same,outcome,[7],inactive
O=C(O)[C@H](Cc1c[nH]c2ccccc12)N1C(=O)c2ccccc2C1=O,outcome,[1],inactive
same,outcome,[2],inactive
same,outcome,[3],inactive
same,outcome,[6],inactive
same,outcome,[8],inactive
same,fold change,[9]; [20],0.96 (inactive)
same,fold change,[9]; [21],0.441
same,cell count,[9]; [22],7740
same,cell count,[9]; [23],8070
same,SSMD,[10],2.52
same,cell count,[10],7570
same,plate-normalised HSF1 focus index,[10],1.16 (inactive)
same,z-score,[11]; [24],-0.375 (inactive)
same,z-score,[11]; [25],-0.075
same,viability,"[12]; at 0.000305 µM, OCI-C5x cells, with rucaparib 10 µM, 100% = cells with rucaparib alone",113% (inactive)
same,viability,"[12]; at 0.000305 µM, OCI-C5x cells, without rucaparib",103% (inactive)
same,viability,"[12]; at 0.000305 µM, OCI-P5x cells, with rucaparib 20 µM, 100% = cells with rucaparib alone",84.4% (active)
same,viability,"[12]; at 0.000305 µM, OCI-P5x cells, without rucaparib",85.2% (active)
same,viability,"[12]; at 0.00122 µM, OCI-C5x cells, with rucaparib 10 µM, 100% = cells with rucaparib alone",126% (inactive)
same,viability,"[12]; at 0.00122 µM, OCI-C5x cells, without rucaparib",108% (inactive)
same,viability,"[12]; at 0.00122 µM, OCI-P5x cells, with rucaparib 20 µM, 100% = cells with rucaparib alone",92% (active)
same,viability,"[12]; at 0.00122 µM, OCI-P5x cells, without rucaparib",93.9% (active)
same,viability,"[12]; at 0.00488 µM, OCI-C5x cells, with rucaparib 10 µM, 100% = cells with rucaparib alone",118% (inactive)
same,viability,"[12]; at 0.00488 µM, OCI-C5x cells, without rucaparib",117% (inactive)
same,viability,"[12]; at 0.00488 µM, OCI-P5x cells, with rucaparib 20 µM, 100% = cells with rucaparib alone",89.2% (active)
same,viability,"[12]; at 0.00488 µM, OCI-P5x cells, without rucaparib",93.1% (active)
same,viability,"[12]; at 0.0195 µM, OCI-C5x cells, with rucaparib 10 µM, 100% = cells with rucaparib alone",116% (inactive)
same,viability,"[12]; at 0.0195 µM, OCI-C5x cells, without rucaparib",115% (inactive)
same,viability,"[12]; at 0.0195 µM, OCI-P5x cells, with rucaparib 20 µM, 100% = cells with rucaparib alone",91% (active)
same,viability,"[12]; at 0.0195 µM, OCI-P5x cells, without rucaparib",97.2% (active)
same,viability,"[12]; at 0.0781 µM, OCI-C5x cells, with rucaparib 10 µM, 100% = cells with rucaparib alone",109% (inactive)
same,viability,"[12]; at 0.0781 µM, OCI-C5x cells, without rucaparib",117% (inactive)
same,viability,"[12]; at 0.0781 µM, OCI-P5x cells, with rucaparib 20 µM, 100% = cells with rucaparib alone",87.1% (active)
same,viability,"[12]; at 0.0781 µM, OCI-P5x cells, without rucaparib",98.7% (active)
same,viability,"[12]; at 0.313 µM, OCI-C5x cells, with rucaparib 10 µM, 100% = cells with rucaparib alone",115% (inactive)
same,viability,"[12]; at 0.313 µM, OCI-C5x cells, without rucaparib",119% (inactive)
same,viability,"[12]; at 0.313 µM, OCI-P5x cells, with rucaparib 20 µM, 100% = cells with rucaparib alone",63.7% (active)
same,viability,"[12]; at 0.313 µM, OCI-P5x cells, without rucaparib",54.2% (active)
same,viability,"[12]; at 1.25 µM, OCI-C5x cells, with rucaparib 10 µM, 100% = cells with rucaparib alone",110% (inactive)
same,viability,"[12]; at 1.25 µM, OCI-C5x cells, without rucaparib",116% (inactive)
same,viability,"[12]; at 1.25 µM, OCI-P5x cells, with rucaparib 20 µM, 100% = cells with rucaparib alone",91.1% (active)
same,viability,"[12]; at 1.25 µM, OCI-P5x cells, without rucaparib",105% (inactive)
same,viability,"[12]; at 5 µM, OCI-C5x cells, with rucaparib 10 µM, 100% = cells with rucaparib alone",114% (inactive)
same,viability,"[12]; at 5 µM, OCI-C5x cells, without rucaparib",124% (inactive)
same,viability,"[12]; at 5 µM, OCI-P5x cells, with rucaparib 20 µM, 100% = cells with rucaparib alone",87.9% (active)
same,viability,"[12]; at 5 µM, OCI-P5x cells, without rucaparib",107% (inactive)
same,inhibition,"[13]; at 0.5 µM, stronger effect = higher value",-11.4% (inactive)
same,inhibition,"[13]; measured here: combination with BGB IC20, at 0.005 µM",-13.3%
same,inhibition,"[13]; measured here: combination with BGB IC40, at 0.005 µM",-16.5%
same,inhibition,"[13]; measured here: combination with BGB IC40, at 0.05 µM",-16.7%
same,inhibition,"[13]; measured here: combination with cisplatin, at 0.5 µM, stronger effect = higher value",-21.3%
same,inhibition,"[13]; measured here: combination with cisplatin, at 5 µM, stronger effect = higher value",-30.6%
same,inhibition,"[14]; BGB combo, at 5 µM",-27.5%
same,inhibition,[14]; at 0.5 µM,-36.3% (inactive)
same,inhibition,"[14]; cisplatin combo, at 5 µM",-28.6%
same,inhibition,"[14]; measured here: with BGB IC20 combination, at 0.5 µM",-35.8%
same,inhibition,"[14]; measured here: with cisplatin IC20 combination, at 0.5 µM",-38.5%
same,inhibition,"[14]; single agent, at 5 µM",-17%
same,inhibition,"[15]; BGB IC20 combo, at 0.005 µM",2.36%
same,inhibition,"[15]; BGB IC40 combo, at 0.005 µM",-26.6%
same,inhibition,"[15]; BGB IC40 combo, at 0.05 µM",4.66%
same,inhibition,[15]; at 0.5 µM,-28.2% (inactive)
same,inhibition,"[15]; cisplatin combo, at 0.05 µM",1.23%
same,inhibition,"[15]; cisplatin combo, at 0.5 µM",-24.8%
same,inhibition,"[15]; cisplatin combo, at 5 µM",-12.9%
same,inhibition,"[15]; measured here: 5 uM single agent, at 5 µM",3.99%
same,inhibition,[16]; at 0.5 µM,-21.8% (inactive)
same,inhibition,"[16]; measured here: with BGB IC20, at 0.5 µM",-19.3%
same,inhibition,"[16]; measured here: with BGB IC20, at 5 µM",-13.7%
same,inhibition,"[16]; measured here: with cisplatin IC20, at 0.5 µM",-26.1%
same,inhibition,"[16]; measured here: with cisplatin IC20, at 5 µM",-16.9%
same,inhibition,"[16]; single agent, at 5 µM",-18.1%
same,inhibition,[17]; at 0.5 µM,-15.2% (inactive)
same,inhibition,"[17]; measured here: BGB combination, at 0.5 µM",-12%
same,inhibition,"[17]; measured here: BGB combination, at 5 µM",-8.16%
same,inhibition,"[17]; measured here: cisplatin combination, at 0.5 µM",-19.2%
same,inhibition,"[17]; measured here: cisplatin combination, at 5 µM",-7.27%
same,inhibition,[18]; at 0.5 µM,-10.1% (inactive)
same,inhibition,"[18]; cisplatin combination, at 0.5 µM",-26.2%
same,inhibition,"[18]; cisplatin combination, at 5 µM",-3.75%
same,inhibition,"[18]; measured here: BGB IC40 combination 0.05 uM, at 0.05 µM",-4.25%
same,inhibition,"[18]; single agent, at 5 µM",-4.64%
same,inhibition,[19]; at 0.5 µM,-10.5% (inactive)
same,inhibition,"[19]; cisplatin combo, at 5 µM",-5.73%
same,inhibition,"[19]; measured here: BGB IC40 combination, at 0.05 µM",-15.4%
same,inhibition,"[19]; measured here: combination with cisplatin, at 0.5 µM",-22.8%
same,inhibition,"[19]; single agent, at 5 µM",-14.1%
C[C@H]1[C@H](OC(=O)CCC(=O)O)O[C@@H]2O[C@@]3(C)CC[C@H]4[C@H](C)CC[C@@H]1[C@@]24OO3,AC50,[1],3.72 µM (active)
same,AC50,[2],14.8 µM (active)
same,AC50,[3],3.72 µM (active)
same,AC50,[5],13.2 µM (active)
same,outcome,[6],inactive
CC(C)(C)c1cc(C(C)(C)C)c(NC(=O)c2c[nH]c3ccccc3c2=O)cc1O,AC50,[1],11.8 µM (active)
same,outcome,[2],inactive
same,outcome,[3],inactive
same,AC50,[5],10.5 µM (active)
same,outcome,[6],inactive
same,AC50,[8],14.8 µM (active)
same,IC50,[7],16.6 µM (active)
same,fold change,[9]; [20],0.893 (inactive)
same,fold change,[9]; [21],1.04
same,cell count,[9]; [22],5220
same,cell count,[9]; [23],5840
same,z-score,[11]; [24],-0.385 (inactive)
same,z-score,[11]; [25],0.598
O=C1NCCc2[nH]c(-c3ccncc3)cc21,AC50,[1],3.72 µM (active)
same,AC50,[2],3.32 µM (active)
same,AC50,[3],2.64 µM (active)
same,AC50,[5],2.09 µM (active)
same,outcome,[6],inactive
same,AC50,[8],3.32 µM (active)
same,IC50,[7],5.25 µM (active)
same,fold change,[9]; [20],1.04 (inactive)
same,fold change,[9]; [21],0.743
same,cell count,[9]; [22],2250
same,cell count,[9]; [23],2160
same,z-score,[11]; [24],0.826 (inactive)
same,z-score,[11]; [25],-3.11
